This is an account of results in PubChem BioAssay (NCATS).

The test system of one test is HB3. The test can be described thus: qHTS profiling for inhibitors of Plasmodium falciparum proliferation (AID 504749). The following applies: P. falciparum in erythrocytes, SYBR Green DNA, 72 h; series mostly up to 28.7 µM. In short, it runs like this:
(§1)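 Infected RBCs, 0.3% parasitemia/2.5% Hct final; cpd 72 h, 37 C, 5% CO2; lysis buffer with saponin/triton/SYBR Green I, o/n RT dark; FI 485/535; norm. to artemisinin (0.29 uM) and DMSO.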
For orientation: Quantitative high-throughput screening tests each substance at several concentrations.

The next test concerns JCK. The description is as above. The conditions noted are these: P. falciparum in erythrocytes, SYBR Green DNA, 72 h; series mostly up to 28.7 µM. In short, it runs like this: as §1
Another test deals with N140. The description is as above. The conditions noted are these: P. falciparum in erythrocytes, SYBR Green DNA, 72 h; series mostly up to 28.7 µM. In short, it runs like this:
as §1

A further test has as its system P93_24. The test is described as above. The conditions noted are these: P. falciparum in erythrocytes, SYBR Green DNA, 72 h; series mostly up to 28.7 µM. In short, it runs like this: as §1
The subject of a further test is P94_40. Described as above. The following applies: P. falciparum in erythrocytes, SYBR Green DNA, 72 h; series mostly up to 28.7 µM. Summed up:
as §1

A further test concerns PAD. Described as above. The conditions noted are these: P. falciparum in erythrocytes, SYBR Green DNA, 72 h; series mostly up to 28.7 µM. In short, it runs like this: as §1
The subject of another test is PC15. Described as above. The conditions noted are these: P. falciparum in erythrocytes, SYBR Green DNA, 72 h; series mostly up to 28.7 µM. Summed up: as §1
For the next test, the system named is PC26. Described as above. The following applies: P. falciparum in erythrocytes, SYBR Green DNA, 72 h; series mostly up to 28.7 µM. Summed up:
as §1

The next test relates to PC49. The description is as above. The following applies: P. falciparum in erythrocytes, SYBR Green DNA, 72 h; series mostly up to 28.7 µM. Summed up: as §1
In a further test the test system is SC27B. The test is described as above. The conditions noted are these: P. falciparum in erythrocytes, SYBR Green DNA, 72 h; series mostly up to 28.7 µM. In short, it runs like this:
as §1

For another test, the system named is TAB109. The test is described as above. The conditions noted are these: P. falciparum in erythrocytes, SYBR Green DNA, 72 h; series mostly up to 28.7 µM. Summed up:
as §1

For a further test, the system named is TAB113. Described as above. The conditions noted are these: P. falciparum in erythrocytes, SYBR Green DNA, 72 h; series mostly up to 28.7 µM. In short, it runs like this:
as §1

Another test has as its system TAB165. The description is as above. The conditions noted are these: P. falciparum in erythrocytes, SYBR Green DNA, 72 h; series mostly up to 28.7 µM. Summed up:
as §1

A further test concerns W2. The description is as above. The following applies: P. falciparum in erythrocytes, SYBR Green DNA, 72 h; series mostly up to 28.7 µM. Summed up:
as §1

For a further test, the system named is KB-3-1. The test can be described thus: Cytotoxic Profiling of Annotated Libraries Using Quantitative High-Throughput Screening (AID 1296008). As to max response: % is scaled to controls: 0 for no effect and ±100 for the full control effect. The following applies: Five cell lines viability, CellTiter-Glo ATP luminescence, 48-72 h; max response: stronger effect = lower value. Summed up:
(§2)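 Cytotoxicity was measured as CellTiter-Glo ATP luminescence, read after 10 min at room temperature. Compound treatment of the cells lasted 48 or 72 hr at 37 degrees Celsius in a qHTS format.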

Another test has as its system ICS. The test can be described thus: qHTS profiling for inhibitors of Plasmodium falciparum proliferation (AID 504749). The conditions noted are these: P. falciparum in erythrocytes, SYBR Green DNA, 72 h; series mostly up to 28.7 µM. Summed up: as §1
The test system of a further test is HEK293. The test can be described thus: Cytotoxic Profiling of Annotated Libraries Using Quantitative High-Throughput Screening (AID 1296008). As to max response: % is scaled to controls: 0 for no effect and ±100 for the full control effect. The following applies: Five cell lines viability, CellTiter-Glo ATP luminescence, 48-72 h; max response: stronger effect = lower value. In short, it runs like this: as §2
(In general: Cellular ATP, detected with luciferase, serves as a proxy for viable cell number.)

Another test relates to HaCat. Described as above. The conditions noted are these: Five cell lines viability, CellTiter-Glo ATP luminescence, 48-72 h; max response: stronger effect = lower value. Summed up: as §2
Another test deals with NIH3T3. The description is as above. The following applies: Five cell lines viability, CellTiter-Glo ATP luminescence, 48-72 h; max response: stronger effect = lower value. In short, it runs like this:
as §2

“And” between values parts separate entries of the source, which are not always exact repeats. Equal values may be shown once. Records with an inconclusive call do not appear. Values without a mark were called inactive. The source made the active and inactive calls. Calls follow the shape of the dose curve; as a rule, active = well fitted inhibition curve with a large enough effect; inconclusive = small, poorly fitted or top-dose-only effect; inactive = flat fitted curve, though single readings scatter.
Also: nearly all actives have a fitted effect of over 60% in size.
Potency is read from the fitted curve at half-maximal effect.

On to `NC(N)=NCc1cccc(I)c1`, for which the Potency result in the test with HB3, in the test on JCK, in the test on N140, in the test with P93_24, in the test with P94_40 and with PAD was “inactive” throughout. The Potency result with PC15, with PC26, in the test on PC49, in the test with SC27B, with TAB109 and in the test with TAB113 was “inactive” in each case. The Potency entry with TAB165 and in the test on W2 was “inactive” in each case. In addition, in the test on KB-3-1, the max response was 1.64% and -6.45%.

In the case of `NS(=O)(=O)c1cc(C(=O)O)cc(N2CCCC2)c1Oc1ccccc1`, the Potency result in the test on HB3, in the test on ICS, in the test on JCK, in the test with N140, in the test with P93_24 and with P94_40 was “inactive” in each case. In addition, the Potency result with PAD, in the test with PC15, in the test on PC26, in the test with PC49, in the test with SC27B and in the test with TAB109 was “inactive” throughout. The Potency result in the test with TAB113 and in the test with TAB165 was “inactive” each time. In addition, the max response in the test with HEK293 was 2.69%; in the test with HaCat, -7.61%; in the test with NIH3T3 it was -1.53%.

Regarding `CC(=O)Nc1ccc(CC(=O)O)cc1`, the Potency result with HB3, with ICS, with JCK, in the test on N140, in the test on P93_24 and in the test with P94_40 was “inactive” each time. Besides, the Potency result in the test with PAD, in the test with PC15, in the test with PC26, with PC49, in the test on SC27B and in the test with TAB109 was “inactive” throughout. In addition, the Potency entry in the test on TAB113, in the test with TAB165 and with W2 was “inactive” each time. The values for the max response in the test on HEK293, with KB-3-1 and in the test with NIH3T3 were 0.0311%, -17.4% and -0.623%, respectively. For the same compound, in the test on HaCat, the compound was called inactive.

For `Oc1c(Cl)cc(Cl)c(Cl)c1Cc1c(O)c(Cl)cc(Cl)c1Cl`, the Potency is 7.08 µM (active) with ICS; 8.91 µM (active) with P93_24; 8.91 µM (active) in the test on PC49; 10 µM (active) in the test with SC27B; 11.2 µM (active) in the test with TAB109; 12.6 µM (active) in the test on TAB113. In addition, the Potency in the test with TAB165 is 7.94 µM (active); in the test with HEK293, 8.41 µM (active).

Consider `C=C[C@H]1CN2CC[C@H]1C[C@H]2[C@H](O)c1ccnc2ccc(OC)cc12`, for which the max response is -3.94% with HaCat; 4.92% and -14.4% and -25.6% in the test with KB-3-1; -2.33% in the test on NIH3T3.

For the compound `CC(=O)NO`, the Potency result in the test with HB3, in the test on ICS, in the test with JCK, in the test with N140, in the test with P93_24 and with P94_40 was “inactive” in each case. Moreover, the Potency result with PAD, in the test with PC15, in the test with PC26, with PC49, with SC27B and with TAB109 was “inactive” throughout. The Potency entry in the test on TAB113, in the test on TAB165 and in the test with W2 was “inactive” throughout. The max response in the test on HEK293 is 1.75%; with HaCat, -61%; in the test with KB-3-1, 15.6%; in the test on NIH3T3, 2.47%.

Turning to `O=c1[nH]c(=O)n([C@H]2C[C@H](O)[C@@H](CO)O2)cc1F`, the Potency result in the test with HB3, with ICS, with JCK, with N140, with P93_24 and with P94_40 was “inactive” in each case. The Potency entry with PAD, with PC15, in the test with PC26, with PC49, with SC27B and in the test on TAB109 was “inactive” in each case. Also, the Potency entry in the test with TAB113, in the test on TAB165 and with W2 was “inactive” in each case. In addition, the Potency in the test with HEK293 was 0.0299 µM (active); in the test with HaCat, 0.0084 µM (active); in the test with NIH3T3, 0.006 µM (active).
